Measurements reported in PubChem BioAssay (NCATS).
Records with an inconclusive call do not appear. Entries that show only a call come without a potency. Calls of active or inactive are those of the source. The call rests on the fitted dose curve; in most records, active means well fitted curve in the direction sought with a large enough effect; inconclusive means small, poorly fitted or top-dose-only effect, or another doubt; inactive means no such curve, though single readings can be large; an effect the other way counts as inactive or inconclusive.

Assays:
[1] = qHTS for Inflammasome Signaling Inhibitors: IL-1-beta AlphaLISA screen against the NCATS CANVASS Library (AID 1347379); settings: THP-1 LPS/ATP, IL-1B AlphaLISA secretion, 16 h; series mostly up to 57.5 µM;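 further: human THP-1 cells primed with LPS then triggered with ATP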
From the text: (§1) Natural products and their derivatives continue to be wellsprings of nascent therapeutic potential. However, many laboratories have limited resources for biological evaluation, leaving their previously isolated or synthesized compounds largely or completely untested. To address this issue, the Canvass library of natural products was assembled (https://tripod.nih.gov/canvass), in collaboration with academic and industry researchers, for quantitative high-throughput screening (qHTS) across a diverse set of cell-based and biochemical assays. The pure (>85% purity by liquid chromatography/mass spectrometry [LC/MS]) Canvass library of 346 natural products were submitted by 45 academic laboratories and companies around the world. We collected pure natural products to circumvent deconvolution and structure elucidation due to time and resource limitations. The library was formatted into 1536-well plates and evaluated in 50 qHTS (in an 11-pnt concentration series) bioassays with broad scope of disease-relevant mechanisms. The resulting data set from 50 different assays was then systematically analyzed to identify overall trends and specific natural products with interesting biological activities. Reported herein are the results of each individual qHTS and their corresponding assay protocol. A qHTS assay, based on AlphaLISA technology, was developed to screen the NCATS CANVASS library to look for novel inflammasome inhibitors. The assay detects IL-1B using AlphaLISA anti-IL-1B acceptor and donor beads. Human THP-1 cells were incubated with Canvass compound for 1 hr, followed by stimulation with lipopolysaccharide and ATP to induce inflammasome activation. Compounds that inhibit activation is flagged and validated. […]
IL-1-beta qHTS protocol: Three microliters containing 3000 THP-1 cells were dispensed into the wells of solid, white, tissue culture treated Greiner 1,536-well plates. […] The AlphaLISA signal was read by a PerkinElmer EnVision plate reader with an ultrasensitive luminescence detector and 1536 Plate HTS AlphaScreen aperture (excitation of 680nm and emission of 615nm).

[2] = qHTS for Antimalaria activity screened against the NCATS CANVASS Library (AID 1347380);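 further: Plasmodium falciparum strain Dd2 asexual parasites grown in red blood cells; nearly all actives have a fitted effect of over 40% in size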; settings: P. falciparum Dd2 growth, SYBR Green fluorescence, 72 h; series mostly up to 28.7 µM
In short: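 SYBR Green fluorescence at 485/535 nm was read 18 hr after lysis. This followed a 72 hr incubation at 37C in 5% O2, 5% CO2 of Dd2-infected erythrocytes (0.3% parasitemia, 2.5% final hematocrit) with compounds titrated over 11 concentrations.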

[3] = Inflammasome Signaling qHTS Counterscreen: IL-1-beta AlphaLISA counterscreen against the NCATS CANVASS Library (AID 1347381); settings: Purified IL-1beta AlphaLISA signal interference counterscreen; series mostly up to 57.5 µM;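 further: cell-free check with purified IL-1β in medium and no THP-1 cells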
From the text: Natural products and their derivatives continue to be wellsprings of nascent therapeutic potential. However, many laboratories have limited resources for biological evaluation, leaving their previously isolated or synthesized compounds largely or completely untested. To address this issue, the Canvass library of natural products was assembled (https://tripod.nih.gov/canvass), in collaboration with academic and industry researchers, for quantitative high-throughput screening (qHTS) across a diverse set of cell-based and biochemical assays. The pure (>85% purity by liquid chromatography/mass spectrometry [LC/MS]) Canvass library of 346 natural products were submitted by 45 academic laboratories and companies around the world. We collected pure natural products to circumvent deconvolution and structure elucidation due to time and resource limitations. The library was formatted into 1536-well plates and evaluated in 50 qHTS (in an 11-pnt concentration series) bioassays with broad scope of disease-relevant mechanisms. The resulting data set from 50 different assays was then systematically analyzed to identify overall trends and specific natural products with interesting biological activities. Reported herein are the results of each individual qHTS and their corresponding assay protocol. A qHTS assay, based on AlphaLISA technology, was developed to screen the NCATS CANVASS library to look for novel inflammasome inhibitors. The assay detects IL-1B using AlphaLISA anti-IL-1B acceptor and donor beads. Human THP-1 cells were incubated with Canvass compound for 1 hr, followed by stimulation with lipopolysaccharide and ATP to induce inflammasome activation. […] National Center for Advancing Translational Sciences (NCATS), Rockville, MD National Institute of Health (NIH), Bethesda, Maryland
IL-1-beta-counterscreen qHTS protocol: 1. […] The AlphaLISA signal was read by the EnVision plate reader (PerkinElmer) using a 680 nm excitation and 615 nm emission filters.

[4] = Cytotoxicity qHTS for assessment of Hepg2 cells membrane integrity screened against the NCATS CANVASS Library (AID 1347387); settings: HepG2 LDH release (CytoTox-ONE) fluorescence, 5 h; series mostly up to 46.1 µM
In short: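 Membrane damage quantified as fluorescent LDH-release signal (ex 560, em 590 nm) in HepG2 cells treated 5 hr at 37C. qHTS format, 11 concentrations spanning 0.59 nM - 46 uM final, cells plated at 2000 per well the night before.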

[5] = qHTS for Activators of p53 Stress Response Pathway screened against the NCATS CANVASS Library (AID 1347388); settings: p53RE-bla HCT-116, beta-lactamase reporter, 16 h; series mostly up to 46.1 µM
In short: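 Beta-lactamase reporter driven by p53 response elements in HCT-116 cells, read as the 460 nm/530 nm emission ratio after CCF4 loading, following 16 h of exposure to an 11-point series. Cell viability was measured in the same wells by CellTiter-Glo luminescence.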

[6] = qHTS assay for small molecule disruptors of mitochondrial membrane potential screened against the NCATS CANVASS Library (AID 1347389); settings: HepG2 mitochondrial membrane potential, m-MPI red/green ratio, 1.5 h; series mostly up to 46.1 µM; further: nearly all actives have a fitted effect of over 60% in size
In short: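 Mitochondrial membrane potential in HepG2: 1 h compound treatment (11-point concentration series), 30 min m-MPI dye at 37C, then dual fluorescence of J-aggregates (ex 540/em 590) and monomers (ex 490/em 535); lower red/green ratio indicates depolarization.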

[7] = Secretion counterscreen for inhibitors of the SERCaMP assay screened against the NCATS CANVASS Library (AID 1347390); settings: SH-SY5Y constitutive GLuc secretion, luminescence, 20 h; series mostly up to 76.6 µM;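 further: light from luciferase secreted into medium read as a measure of general secretion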
In short: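 SH-SY5Y cells with constitutively secreted GLuc reporter, 1000 cells/well, treated 20 h at 37C with compounds at 0.001 - 77 uM final; secreted luciferase read as luminescence after coelenterazine; Brefeldin A as positive control.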

[8] = qHTS for activators of Nrf2/ARE signaling pathway screened against the NCATS CANVASS Library (AID 1347391); settings: ARE-bla HepG2, beta-lactamase reporter, 16 h; series mostly up to 46.1 µM; further: nearly all actives have a fitted effect of over 60% in size
In short: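 Eleven-point qHTS, 16 h treatment of HepG2 cells carrying an ARE-driven beta-lactamase reporter; CCF4 ratio read (405 nm excitation, 460 and 530 nm emission), with CellTiter-Glo ATP luminescence for viability.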

[9] = qHTS for activators of dead-cell proteases activity screened against the NCATS CANVASS Library (AID 1347392); settings: HepG2 cytotoxicity, dead-cell protease luminescence, 5 h; series mostly up to 46.1 µM;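 further: luminescence from protease leaking out of membrane-damaged cells cleaving impermeant substrate; rising signal means more cytotoxicity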
In short: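 Luminescent dead-cell protease readout (AAF-aminoluciferin, 15 min, room temperature) after 5 h compound treatment of HepG2 cells (2000/well, pre-attached 18 h). Eleven concentrations.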

[10] = qHTS for inhibitors of ER calcium dysfunction: SERCaMP assay screened against the NCATS CANVASS Library (AID 1347393); settings: SH-SY5Y GLuc-SERCaMP (Gaussia luciferase released on ER calcium loss) secretion, thapsigargin, luminescence; series mostly up to 76.6 µM; further: nearly all actives have a fitted effect of over 40% in size; further: potency means the concentration at half of the fitted maximal effect
From the text: as §1, with “activities.” for “activities. Reported herein are the results of each individual qHTS and their corresponding assay protocol. A qHTS assay, based on AlphaLISA technology, was developed to screen the NCATS CANVASS library to look for novel inflammasome inhibitors. The assay detects IL-1B using AlphaLISA anti-IL-1B acceptor and donor beads. Human THP-1 cells were incubated with Canvass compound for 1 hr, followed by stimulation with lipopolysaccharide and ATP to induce inflammasome activation. Compounds that inhibit activation is flagged and validated.”
SERCaMP assay protocol: 1. […] Luminescence signal was obtained via the ViewLux plate reader (Perkin Elmer) using the clear emission filter and 1x binning, 5 seconds exposure settings.

**Q.** For O=c1cc(-c2ccccc2)oc2cc(O)c(O)c(O)c12, which outcome [1] is on record?
**A.** The outcome was “inactive”.

**Q.** And the outcome [2]?
**A.** The outcome was “inactive”.

**Q.** And the outcome [3]?
**A.** The outcome was “inactive”.

**Q.** What about the outcome [4] of the same molecule?
**A.** The outcome was “inactive”.

**Q.** And the outcome [5]?
**A.** Its outcome is “inactive”.

**Q.** What about the outcome [6] of the same molecule?
**A.** Its outcome is “inactive”.

**Q.** And the outcome [7]?
**A.** The outcome was “inactive”.

**Q.** What about the outcome [8] of the same molecule?
**A.** The outcome was “inactive”.

**Q.** What about the outcome [9] of the same molecule?
**A.** The outcome was “inactive”.

**Q.** And the Potency [10]?
**A.** The Potency was “inactive”.

**Q.** For O=C(O)C(O)Cc1ccc(O)c(O)c1 (stereo not drawn), which outcome [1] is on record?
**A.** Its outcome is “inactive”.

**Q.** What about the outcome [3] of the same molecule?
**A.** Its outcome is “inactive”.

**Q.** What about the outcome [4] of the same molecule?
**A.** The outcome was “inactive”.

**Q.** And the outcome [5]?
**A.** The outcome was “inactive”.

**Q.** And the outcome [6]?
**A.** The outcome was “inactive”.

**Q.** What about the outcome [7] of the same molecule?
**A.** The outcome was “inactive”.

**Q.** And the outcome [8]?
**A.** Its outcome is “inactive”.

**Q.** What about the outcome [9] of the same molecule?
**A.** Its outcome is “inactive”.

**Q.** Which results are given for COC(=O)[C@@H]1[C@H]2C[C@H]3c4[nH]c5ccccc5c4CCN3C[C@@H]2CC[C@@H]1O?
**A.** outcome [1]: inactive; outcome [2]: inactive; outcome [3]: inactive; outcome [4]: inactive; outcome [5]: inactive; outcome [6]: inactive; outcome [7]: inactive; outcome [8]: inactive; outcome [9]: inactive; Potency [10]: 30.5 µM (active)
